# Results as given in the supplement of paper PMC6411743.
# ± gives the standard deviation of the averaged measurements. About 5,400 targets were measured; listed, in parts, are those with the largest changes and a random draw of the rest.
# Tests used:
# Assay in all cases: NP40-soluble protein abundance relative to vehicle (solubility fold change) (ratio); higher = more soluble protein in presence of GTP
# GLA = biological target: T1, GLA (UniProt P06280)
# T1 sequence (whole entry): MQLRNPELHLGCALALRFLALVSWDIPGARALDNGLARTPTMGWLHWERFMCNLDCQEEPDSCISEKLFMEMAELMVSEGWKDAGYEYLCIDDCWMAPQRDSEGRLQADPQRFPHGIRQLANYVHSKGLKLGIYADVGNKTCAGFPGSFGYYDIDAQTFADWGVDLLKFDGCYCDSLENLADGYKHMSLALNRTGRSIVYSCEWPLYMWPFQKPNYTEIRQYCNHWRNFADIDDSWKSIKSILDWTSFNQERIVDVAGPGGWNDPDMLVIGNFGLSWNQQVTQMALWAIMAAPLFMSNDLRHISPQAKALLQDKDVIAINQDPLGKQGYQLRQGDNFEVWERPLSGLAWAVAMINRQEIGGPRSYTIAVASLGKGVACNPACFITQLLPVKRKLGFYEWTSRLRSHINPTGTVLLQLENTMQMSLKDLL
# Method in brief: (§1)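 Each value is a fold change relative to the detergent-processed vehicle, calculated per replicate from vsn-normalised intensities. Jurkat crude lysate received eight concentrations (0.1 to 10 mM) for 10 min at room temperature and 3 min at 37 °C, then was solubilised in 0.8% NP40 with benzonase (60 min, 4 °C). The ultracentrifuged supernatant was TMT-labelled and run by LC-MS/MS in three independent experiments.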
# SEC24A = biological target: T2, SEC24A (UniProt O95486)
# T2 sequence (whole entry): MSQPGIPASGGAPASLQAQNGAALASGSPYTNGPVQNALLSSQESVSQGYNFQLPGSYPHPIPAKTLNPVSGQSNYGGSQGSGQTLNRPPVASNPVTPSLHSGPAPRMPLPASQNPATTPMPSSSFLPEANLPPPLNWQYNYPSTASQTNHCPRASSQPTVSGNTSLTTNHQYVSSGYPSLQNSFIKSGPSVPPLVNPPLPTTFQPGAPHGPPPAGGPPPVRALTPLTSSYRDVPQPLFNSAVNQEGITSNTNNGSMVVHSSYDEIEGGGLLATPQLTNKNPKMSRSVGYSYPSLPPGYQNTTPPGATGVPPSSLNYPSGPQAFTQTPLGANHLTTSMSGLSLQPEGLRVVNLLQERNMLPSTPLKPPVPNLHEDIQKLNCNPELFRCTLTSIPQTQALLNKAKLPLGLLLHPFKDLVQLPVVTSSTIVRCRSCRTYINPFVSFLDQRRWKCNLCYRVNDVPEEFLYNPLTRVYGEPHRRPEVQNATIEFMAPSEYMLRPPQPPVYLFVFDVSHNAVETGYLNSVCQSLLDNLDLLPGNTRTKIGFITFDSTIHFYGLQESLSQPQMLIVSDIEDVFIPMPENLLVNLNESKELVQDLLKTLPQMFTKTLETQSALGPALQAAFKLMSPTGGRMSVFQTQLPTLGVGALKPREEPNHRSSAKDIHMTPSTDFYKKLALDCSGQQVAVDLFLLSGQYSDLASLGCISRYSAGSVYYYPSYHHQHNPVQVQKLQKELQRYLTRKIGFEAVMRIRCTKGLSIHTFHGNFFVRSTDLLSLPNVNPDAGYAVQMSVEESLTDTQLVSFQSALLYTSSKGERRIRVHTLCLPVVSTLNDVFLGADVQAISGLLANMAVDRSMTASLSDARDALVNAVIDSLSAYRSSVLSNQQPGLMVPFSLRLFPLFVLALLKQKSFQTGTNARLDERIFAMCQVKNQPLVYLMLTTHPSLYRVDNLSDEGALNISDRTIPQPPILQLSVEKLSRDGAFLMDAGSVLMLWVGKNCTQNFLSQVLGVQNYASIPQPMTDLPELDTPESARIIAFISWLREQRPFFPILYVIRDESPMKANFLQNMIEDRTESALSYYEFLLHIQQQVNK
# Method in brief: as §1
# TXNL1 = biological target: T3, TXNL1 (UniProt O43396)
# T3 sequence (whole entry): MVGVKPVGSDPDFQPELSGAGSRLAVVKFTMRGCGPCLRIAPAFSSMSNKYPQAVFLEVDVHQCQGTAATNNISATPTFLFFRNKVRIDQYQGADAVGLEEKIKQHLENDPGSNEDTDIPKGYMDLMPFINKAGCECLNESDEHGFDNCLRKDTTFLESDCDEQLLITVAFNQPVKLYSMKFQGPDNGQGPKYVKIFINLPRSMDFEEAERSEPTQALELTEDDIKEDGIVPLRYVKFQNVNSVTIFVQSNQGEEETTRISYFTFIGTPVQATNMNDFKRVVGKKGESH
# Method in brief: as §1
compound,measurement,setting,value
Nc1nc2c(ncn2[C@@H]2O[C@H](COP(=O)(O)OP(=O)(O)OP(=O)(O)O)[C@@H](O)[C@H]2O)c(=O)[nH]1 [guanosine triphosphate],NP40-soluble protein abundance,GLA; concentration: 0.1mM,1.04 ± 0.017
same,NP40-soluble protein abundance,GLA; concentration: 0.5mM,1.04 ± 0.018
same,NP40-soluble protein abundance,GLA; concentration: 1mM,1.01 ± 0.039
same,NP40-soluble protein abundance,GLA; concentration: 2mM,0.982 ± 0.068
same,NP40-soluble protein abundance,GLA; concentration: 4mM,0.985 ± 0.063
same,NP40-soluble protein abundance,GLA; concentration: 6mM,0.966 ± 0.087
same,NP40-soluble protein abundance,GLA; concentration: 8mM,0.983 ± 0.04
same,NP40-soluble protein abundance,GLA; concentration: 10mM,0.979 ± 0.048
same,NP40-soluble protein abundance,SEC24A; concentration: 0.1mM,0.974 ± 0.013
same,NP40-soluble protein abundance,SEC24A; concentration: 0.5mM,0.986 ± 0.021
same,NP40-soluble protein abundance,SEC24A; concentration: 1mM,0.926 ± 0.041
same,NP40-soluble protein abundance,SEC24A; concentration: 2mM,0.909 ± 0.026
same,NP40-soluble protein abundance,SEC24A; concentration: 4mM,0.957 ± 0.019
same,NP40-soluble protein abundance,SEC24A; concentration: 6mM,0.944 ± 0.02
same,NP40-soluble protein abundance,SEC24A; concentration: 8mM,0.909 ± 0.027
same,NP40-soluble protein abundance,SEC24A; concentration: 10mM,0.915 ± 0.036
same,NP40-soluble protein abundance,TXNL1; concentration: 0.1mM,0.993 ± 0.02
same,NP40-soluble protein abundance,TXNL1; concentration: 0.5mM,1.03 ± 0.064
same,NP40-soluble protein abundance,TXNL1; concentration: 1mM,1.02 ± 0.042
same,NP40-soluble protein abundance,TXNL1; concentration: 2mM,1.01 ± 0.07
same,NP40-soluble protein abundance,TXNL1; concentration: 4mM,1 ± 0.052
same,NP40-soluble protein abundance,TXNL1; concentration: 6mM,1.01 ± 0.046
same,NP40-soluble protein abundance,TXNL1; concentration: 8mM,1 ± 0.044
same,NP40-soluble protein abundance,TXNL1; concentration: 10mM,1.01 ± 0.054
